Outcome and AC50 data for 38 compounds are collected here from PubChem BioAssay (EPA / NIEHS).

Values joined by “and” are separate entries in the source; they are usually repeats but may differ in a detail not shown here. Equal entries are not always repeated. Some structures have more than one record in an assay (separate samples or runs), and their calls can disagree. Active and inactive are the calls of the source. The calls were made as follows: active = hit-call score of the fitted dose curve at least 0.9, where 1 is the maximum; inactive = score below 0.9.

Read-out in the assay: Interleukin-8 (IL8), CXCL8 (gene 3576)
As to the kind of experiment: BSK_3C_IL8: BioMAP Diversity Plus: 3C Assay for Interleukin-8 (IL8) Biomarker Activity (AID 2283020). To be noted: primary human endothelial cells (HUVEC); actives raise or lower the signal. As to the method:
BSK_3C is a cell-based, multiplexed-readout assay that uses umbilical vein endothelium, a human vascular primary cell, with measurements taken at 24 hours after chemical dosing in a 96-well plate.BSK_3C_IL8 is an assay component measured in the BSK_3C assay. It measures IL-8 antibody related to regulation of gene expression using ELISA technology.Data from the assay component BSK_3C_IL8 was analyzed into 1 assay endpoint. This assay endpoint, BSK_3C_IL8, was analyzed with bidirectional fitting relative to DMSO as the negative control and baseline of activity. Using a type of binding reporter, gain or loss-of-signal activity can be used to understand changes in the signaling as they relate to the gene CXCL8. Furthermore, this assay endpoint can be referred to as a primary readout, because this assay has produced multiple assay endpoints where this one serves a signaling function. To generalize the intended target to other relatable targets, this assay endpoint is annotated to the cytokine intended target family, where the subfamily is interleukins.
The levels of cell surface (or secreted, indicated by the prefix "s") biomarker endpoints were measured by ELISA. Overt cytotoxicity to cells in confluent adherent cultures (all systems other than the BT system) was assessed by measuring total protein levels using sulforhodamine B (SRB) staining in parallel cultures at the time of biomarker measurements, indicated as SRB endpoints. For proliferation assays for adherent cell types, individual cell types are cultured at sub-confluence and relative cell numbers quantified by SRB staining at time points optimized for each system (48 h: 3C and CASM3C systems; 72 h: BT and HDF3CGF systems; 96 h: SAg system). SRB was performed by staining cells with 0.1% SRB after fixation with 10% TCA and reading wells at 560 nm.Viability and proliferation of PBMC (T cells) was quantified by Alamar Blue reduction for the SAg and BT systems. For PBMC viability (referred to as PBMC Cytotoxicity within the assay endpoint names), cells were plated (75,000/well in a 96-well plate) and then chemical samples added for 1 h before addition of activators, SEB and TSST-1 (20 ng/mL final concentration each). Cells were incubated for 90 h. Then, Alamar Blue (20 uL/well) (Invitrogen, Cat DAL1100) was added for 6 h, and the plates were read with a fluorescence microplate reader at 546/580 nm (excitation/emission). For PBMC proliferation, cells were plated and activated as above but incubated for only 16 h prior to addition of Alamar Blue. Plates were read after 6 h.
As to `Cc1ccc(S(=O)(=O)OCC(F)(F)C(F)(F)C(F)(F)C(F)(F)C(F)(F)C(F)F)cc1`, the outcome was inactive.

Take `CC(CCl)OP(=O)(OC(C)CCl)OC(C)CCl` (stereo not given): the outcome was inactive.

On to `O=C(O)C(F)(F)C(F)(F)C(F)(F)C(F)(F)C(F)(F)C(F)(F)C(F)(F)C(F)(F)C(F)(F)C(F)F`, for which the outcome was inactive.

Take `CC(=O)Nc1ccc(N=Nc2cc(C)ccc2O)cc1`: the result was inactive.

For `O=C(O)C=C(C(F)(F)F)C(F)(F)F`, the result was inactive.

As to `FC(F)(F)C(F)(F)C(F)(F)C(F)(F)C(F)(F)CCI`, the outcome was inactive.

Take `CCCCCCCOC(=O)c1ccccc1C(=O)OCCCCCCC`: the result was inactive.

As for `FC(F)(F)C(F)(F)CNCC(F)(F)C(F)(F)F`, the AC50 is 30 µM (active) and the outcome was inactive.

Consider `CCCCC(CC)COP(=O)(O)OCC(CC)CCCC` (stereo not given), for which the result was inactive.

For `O=C(O)C(F)(OC(F)(F)C(F)(OC(F)(F)C(F)(OC(F)(F)C(F)(F)C(F)(F)F)C(F)(F)F)C(F)(F)F)C(F)(F)F` (stereo not given), the result was inactive.

With `O=S(=O)(O)C(F)(F)C(F)(F)C(F)(F)C(F)(F)C(F)(F)C(F)(F)C(F)(F)F`, the result was inactive.

For `CCc1ccc(C(c2ccc(CC)cc2)C(Cl)Cl)cc1`, the AC50 was 11.6 µM (active).

Take `C=CC(F)(F)C(F)(F)C(F)(F)C(F)(F)C(F)(F)C(F)(F)C(F)(F)C(F)(F)C=C`: the result was inactive.

On to `CCCCCCCCCCCCCCCC[N+](C)(C)Cc1ccccc1`, for which the half-maximal activity concentration (AC50) is 7.59 µM (active).

Consider `FC(F)(F)C(F)(F)C(F)(F)C(F)(F)C(F)(F)C(F)(F)C(F)(F)I`, for which the outcome was inactive.

For `CO[Si](OC)(c1ccccc1)c1ccccc1`, the AC50 is 20 µM (active).

With `C#C[C@]1(O)CC[C@H]2[C@@H]3CCc4cc(OC)ccc4[C@H]3CC[C@@]21C`, the AC50 is 3.97 µM (active).

For the compound `CC(C)(C)C(=O)CC(=O)C(F)(F)C(F)(F)C(F)(F)F`, the outcome was inactive.

With `C=C(C)C(=O)OCC(F)(F)C(F)(F)C(F)(F)C(F)(F)C(F)(F)C(F)(F)C(F)(F)F`, the result was inactive.

For the compound `CCCCNc1ccccc1`, the outcome was inactive.

Regarding `O=C(CC(=O)C(F)(F)C(F)(F)F)C(F)(F)F`, the result was inactive.

`OCCCC(F)(F)C(F)(F)C(F)(F)F`: the result was inactive.

Turning to `O=S(=O)(OCC(F)F)C(F)(F)F`, the outcome was inactive.

As to `CCCCCCOC(=O)c1ccccc1O`, the AC50 is 41.7 µM (active) and 44.8 µM (active).

As for `CCCCOCCOCCOC(=O)CCCCC(=O)OCCOCCOCCCC`, the outcome was inactive.

Consider `Oc1ccc(Nc2ccccc2)cc1`, for which the AC50 is 0.0694 µM (active).

In the case of `O=C(Cl)C(F)(F)C(F)(F)C(F)(F)C(F)(F)C(F)(F)C(F)(F)C(F)(F)C(F)(F)F`, the result was inactive and the AC50 is 41 µM (active).

Regarding `OCC(F)(F)C(F)(F)C(F)(F)C(F)F`, the outcome was inactive.

As for `O=S(=O)(OCCOC(F)(F)F)C(F)(F)F`, the result was inactive.

For the compound `O=C(O)C(F)(OC(F)(F)C(F)(OC(F)(F)C(F)(F)C(F)(F)F)C(F)(F)F)C(F)(F)F` (stereo not given), the outcome was inactive.

As for `C=CC/C=C/C/C=C/C/C=C/C`, the result was inactive.

On to `C=C(C)C(=O)OCCC(F)(F)C(F)(F)C(F)(F)C(F)(F)C(F)(C(F)(F)F)C(F)(F)F`, for which the result was inactive.

`FC(F)(F)C(F)(F)C(F)(F)C(F)(F)C(F)(F)C(F)(F)CC1CO1` (stereo not given): the outcome was inactive.

Turning to `O=C(O)C(F)(F)C(F)(F)C(F)(F)C(F)(F)C(F)(F)C(F)(F)C(F)(F)C(F)(F)C(F)(F)C(F)(F)C(F)(F)C(F)(F)C(F)(F)F`, the outcome was inactive.

`FC(F)(F)C(F)(F)C(F)(F)N(C(F)(F)C(F)(F)C(F)(F)F)C(F)(F)C(F)(F)C(F)(F)F`: the result was inactive.

For the compound `O=P(O)(O)OCCC(F)(F)C(F)(F)C(F)(F)C(F)(F)C(F)(F)C(F)(F)F`, the result was inactive.

`FC(F)(F)C(F)(F)C(F)(F)C(F)(F)CCI`: the result was inactive.

On to `FC(F)(Br)C(F)(F)C(F)(F)C(F)(F)C(F)(F)C(F)(F)Br`, for which the outcome was inactive.

In general, AC50 refers to the concentration giving half of the maximal activity seen.
